Test [1] is described as follows: Caspase-3/7 induction in HepG2 cells by small molecules, qHTS assay (AID 1346978). Further: nearly all actives have a fitted effect of over 15% in size. In outline:
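Caspase-3/7 induction was measured by Caspase-Glo 3/7 luminescence (30 min, room temperature) after a 17 hr compound exposure of wild-type HepG2 cells seeded at 2,000 per well and pre-incubated 5 hr.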

The nature of test [2]: Caspase-3/7 induction in CHO-K1 cells by small molecules, qHTS cell viability counter screen (AID 1346979). Further: nearly all actives have a fitted effect of over 35% in size. Further: potency means the concentration at half of the fitted maximal effect. In outline: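 To flag cytotoxic compounds, treated CHO-K1 wild-type cells were given CellTiter-Fluor at 16hr and read fluorescently after 1hr at 37C; the caspase-3/7 luminescence was measured in these same wells.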
In general terms: qHTS replaces the single test concentration by a dilution series.

Test [3] in a line: Caspase-3/7 induction in CHO-K1 cells by small molecules, qHTS assay (AID 1346980). Further: nearly all actives have a fitted effect of over 15% in size. In outline:
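Luminescent Caspase-Glo 3/7 read (30min, room temperature) quantified apoptosis induction. Cells were wild-type CHO-K1, treated with compound for 17hr at 37 C and 5% CO2.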

Test [4] deals with Cytochrome P450 2D6 (Homo sapiens) (UniProt P10635). As to the kind of experiment: Cytochrome P450 Family 2 Subfamily D Member 6 (CYP2D6) small molecule antagonists: luciferase reporter qHTS assay (AID 1671196). Further: nearly all actives have a fitted effect of over 50% in size. Further: potency means the concentration at half of the fitted maximal effect. A digest of the protocol: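 Luminogenic proluciferin substrate, CYP2D6 enzyme; 10 min RT preincubation with compound, NADPH regeneration system added, 1 h RT. Stop/detection reagent, 20 min RT, luminescence read (RLU). Signal proportional to CYP activity.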

Test [5] has as its target Cytochrome P450 2C19 (Homo sapiens) (UniProt P33261). As to the kind of experiment: Cytochrome P450 Family 2 Subfamily C Member 19 (CYP2C19) small molecule antagonists: luciferase reporter qHTS assay (AID 1671197). Further: nearly all actives have a fitted effect of over 65% in size. Further: potency means the concentration at half of the fitted maximal effect. In outline:
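First, compounds are pinned into enzyme-substrate mix and held 10 min at room temperature. Second, NADPH regeneration solution is added and plates incubate 1 h at 37C. Third, detection reagent is added and luminescence read after 20 min.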

In test [6] the target is Cytochrome P450 1A2 (Homo sapiens) (UniProt P05177). As to the kind of experiment: Cytochrome P450 Family 1 Subfamily A Member 2 (CYP1A2) small molecule antagonists: luciferase reporter qHTS assay (AID 1671199). Further: nearly all actives have a fitted effect of over 50% in size. Further: potency means the concentration at half of the fitted maximal effect. In outline: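 Luminescence readout (relative luminescence units) after luciferin detection reagent, 20 min RT. Preceded by 1 h room-temperature CYP1A2 reaction with NADPH regeneration solution following 10 min compound preincubation with enzyme and proluciferin substrate. Furafylline positive control.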
For orientation: Reporter assays use an easily measured gene product as a stand-in for the process of interest.

Test [7] addresses Voltage-gated inwardly rectifying potassium channel KCNH2 (Homo sapiens) (UniProt Q12809). As to the kind of experiment: Human Ether-a-go-go-Related Gene (hERG) channel small molecule antagonists: fluorescence cell-based qHTS assay (AID 1671200). Further: nearly all actives have a fitted effect of over 50% in size. Further: potency means the concentration at half of the fitted maximal effect. In outline:
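Measured: Tl+ flux via fluorescence (480/540 nm) in hERG-expressing U2OS cells after 1 h dye loading at room temperature.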
(In general: Block of hERG is tested as a sign of cardiac risk.)

Test [8] addresses Cytochrome P450 3A4 (Homo sapiens) (UniProt P08684). As to the kind of experiment: Cytochrome P450 Family 3 Subfamily A Member 4 (CYP3A4) small molecule antagonists: luciferase reporter qHTS assay (AID 1671201). Further: nearly all actives have a fitted effect of over 50% in size. Further: potency means the concentration at half of the fitted maximal effect. In outline:
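Setup: enzyme-substrate mix, compound pin transfer, 10 min RT. Reaction: NADPH regeneration solution, 1 h RT. Readout: detection reagent stops turnover, luminescence measured after 20 min, expressed in relative luminescence units.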

Test [9] in a line: Human pregnane X receptor (PXR) small molecule agonists, qHTS cell viability counter screen (AID 1346977). Further: nearly all actives have a fitted effect of over 50% in size. Further: potency means the concentration at half of the fitted maximal effect. A digest of the protocol:
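Readout is CellTiter-Fluor fluorescence from PXR-Luc HepG2 cells. Plated cells rested 5hr, then were treated with compounds for 24hr at 37C and 5% CO2, with reagent present during the last hour.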

A short description of test [10]: Caspase-3/7 induction in HepG2 cells by small molecules, qHTS cell viability counter screen (AID 1346981). Further: series mostly up to about 92 µM; nearly all actives have a fitted effect of over 30% in size. In outline:
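Fluorescence read-out of live-cell protease activity (CellTiter-Fluor) after 1 hr with reagent. This was measured in the same wells as the caspase-3/7 luminescence, on HepG2 cells exposed to DMSO-dissolved compounds for 16 hr at 37 C.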

The target of test [11] is Nuclear receptor subfamily 1 group I member 2 (Homo sapiens) (UniProt O75469). As to the kind of experiment: Human pregnane X receptor (PXR) small molecule agonists, qHTS assay (AID 1346982). Further: nearly all actives have a fitted effect of over 35% in size. Further: potency means the concentration at half of the fitted maximal effect. A digest of the protocol:
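HepG2 PXR-Luc reporter line, 5% charcoal-stripped FBS; 5 hr pre-incubation, compound (DMSO) 24 hr at 37 C/5% CO2; ONE-Glo 30 min RT; luminescence read-out.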

Test [12] addresses Cytochrome P450 2C9 (Homo sapiens) (UniProt P11712). As to the kind of experiment: Cytochrome P450 Family 2 Subfamily C Member 9 (CYP2C9) small molecule antagonists: luciferase reporter qHTS assay (AID 1671198). Further: nearly all actives have a fitted effect of over 50% in size. Further: potency means the concentration at half of the fitted maximal effect. A digest of the protocol:
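Enzyme-substrate mix preincubated with compound 10 min at room temperature; reaction started with NADPH regeneration solution, 1 h 37C. Luminescent luciferin product read after 20 min detection reagent.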

In test [13] the target is Nuclear receptor subfamily 1 group I member 2 (Homo sapiens) (UniProt O75469). As to the kind of experiment: CYP3A4 induction through human pregnane X receptor (PXR) by small molecules, qHTS assay (AID 1346984). Further: nearly all actives have a fitted effect of over 40% in size. A digest of the protocol: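 HepG2-derived DPX-2 line carrying PXR plus a CYP3A4-promoter luciferase reporter; cells plated 5 hr, compound-exposed 24 hr at 37C. CYP3A4 activity probed with 3uM (final) Luciferin-IPA for 3hr, then luciferase read after One-Glo.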

Test [14] shares this target. As to the kind of experiment: Human pregnane X receptor (PXR) activation by small molecules, qHTS assay (AID 1346985). Further: nearly all actives have a fitted effect of over 40% in size. In outline:
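DPX-2 cells (HepG2 co-transfected with a PXR response element and a CYP3A4-promoter luciferase construct) were seeded at 2,000 per well, rested 5 hr at 37C, then exposed to DMSO-dissolved compounds for 24 hr. Activation was read as luciferase luminescence.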

The target of test [15] is Nuclear receptor subfamily 1 group I member 2 (Rattus norvegicus) (UniProt Q9R1A7). As to the kind of experiment: Rat pregnane X receptor (rPXR) activation by small molecules, qHTS assay (AID 1346983). Further: nearly all actives have a fitted effect of over 20% in size. Particulars: rPXR luciferase reporter cells, One-Glo luminescence, 24 h; max activation: active compounds read high. In outline:
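Luminescent readout (One-Glo luciferase, 30 min room temperature) followed 24 hr compound treatment at 37 C of rPXR cells plated 2,000 per well and preincubated 5hr; qHTS format with compounds delivered in DMSO.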

Results filed as inconclusive are left out. Activity calls are given as the source filed them. The call rests on the fitted dose curve; in most records, active means well fitted curve in the direction sought with a large enough effect in the repeat runs; inconclusive means weak or mixed curves; inactive means no such curve, though single readings can be large; an effect the other way counts as inactive or inconclusive.
On the % scale 0 is the no-effect control and ±100 the full control effect.

Chain of Voltage-gated inwardly rectifying potassium channel KCNH2 (Homo sapiens) (Q12809 whole entry, looked up): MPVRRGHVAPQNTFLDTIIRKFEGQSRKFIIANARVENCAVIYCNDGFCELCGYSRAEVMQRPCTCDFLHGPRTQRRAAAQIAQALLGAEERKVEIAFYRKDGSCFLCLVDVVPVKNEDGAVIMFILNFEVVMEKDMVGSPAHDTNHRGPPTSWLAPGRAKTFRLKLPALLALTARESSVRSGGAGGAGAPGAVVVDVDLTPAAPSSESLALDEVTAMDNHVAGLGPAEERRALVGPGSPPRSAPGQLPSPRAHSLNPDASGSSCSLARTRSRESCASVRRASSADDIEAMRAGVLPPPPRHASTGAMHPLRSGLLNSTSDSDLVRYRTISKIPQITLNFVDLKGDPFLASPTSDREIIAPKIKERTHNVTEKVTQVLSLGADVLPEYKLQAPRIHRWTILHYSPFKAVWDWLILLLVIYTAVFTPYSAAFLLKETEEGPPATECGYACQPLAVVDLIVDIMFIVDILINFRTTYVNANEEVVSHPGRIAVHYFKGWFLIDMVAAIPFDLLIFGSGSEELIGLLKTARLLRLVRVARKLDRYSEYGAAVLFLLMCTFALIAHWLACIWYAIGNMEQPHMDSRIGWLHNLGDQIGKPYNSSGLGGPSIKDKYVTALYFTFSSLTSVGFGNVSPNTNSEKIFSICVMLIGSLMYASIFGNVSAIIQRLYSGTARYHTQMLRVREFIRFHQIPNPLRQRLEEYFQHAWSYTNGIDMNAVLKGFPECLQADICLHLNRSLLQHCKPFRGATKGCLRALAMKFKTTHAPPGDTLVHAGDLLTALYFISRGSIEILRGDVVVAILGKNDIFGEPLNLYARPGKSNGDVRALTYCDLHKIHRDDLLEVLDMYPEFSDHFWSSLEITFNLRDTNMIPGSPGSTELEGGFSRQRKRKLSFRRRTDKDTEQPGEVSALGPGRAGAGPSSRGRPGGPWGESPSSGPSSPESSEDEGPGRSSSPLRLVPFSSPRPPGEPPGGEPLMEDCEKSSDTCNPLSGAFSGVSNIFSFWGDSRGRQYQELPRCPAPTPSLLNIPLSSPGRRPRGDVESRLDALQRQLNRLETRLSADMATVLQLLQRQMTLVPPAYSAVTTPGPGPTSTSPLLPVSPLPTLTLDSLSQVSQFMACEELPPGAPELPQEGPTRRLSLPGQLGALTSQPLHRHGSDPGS
Chain of Cytochrome P450 1A2 (Homo sapiens) (P05177 whole entry, looked up): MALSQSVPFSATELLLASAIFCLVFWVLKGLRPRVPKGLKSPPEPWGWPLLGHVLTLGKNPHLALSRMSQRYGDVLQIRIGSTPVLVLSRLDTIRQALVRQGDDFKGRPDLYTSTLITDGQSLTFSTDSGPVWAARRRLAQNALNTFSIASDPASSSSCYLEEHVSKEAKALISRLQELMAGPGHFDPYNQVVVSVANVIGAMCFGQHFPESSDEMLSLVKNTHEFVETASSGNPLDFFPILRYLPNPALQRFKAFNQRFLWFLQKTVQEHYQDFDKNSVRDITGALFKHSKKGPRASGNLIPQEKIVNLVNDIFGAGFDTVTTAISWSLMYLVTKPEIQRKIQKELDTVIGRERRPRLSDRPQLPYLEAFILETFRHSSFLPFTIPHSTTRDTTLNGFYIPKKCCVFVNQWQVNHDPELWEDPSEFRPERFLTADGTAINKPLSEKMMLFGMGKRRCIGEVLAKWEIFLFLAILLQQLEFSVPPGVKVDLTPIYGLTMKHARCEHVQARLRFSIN
Chain of Nuclear receptor subfamily 1 group I member 2 (Homo sapiens) (O75469 whole entry, looked up): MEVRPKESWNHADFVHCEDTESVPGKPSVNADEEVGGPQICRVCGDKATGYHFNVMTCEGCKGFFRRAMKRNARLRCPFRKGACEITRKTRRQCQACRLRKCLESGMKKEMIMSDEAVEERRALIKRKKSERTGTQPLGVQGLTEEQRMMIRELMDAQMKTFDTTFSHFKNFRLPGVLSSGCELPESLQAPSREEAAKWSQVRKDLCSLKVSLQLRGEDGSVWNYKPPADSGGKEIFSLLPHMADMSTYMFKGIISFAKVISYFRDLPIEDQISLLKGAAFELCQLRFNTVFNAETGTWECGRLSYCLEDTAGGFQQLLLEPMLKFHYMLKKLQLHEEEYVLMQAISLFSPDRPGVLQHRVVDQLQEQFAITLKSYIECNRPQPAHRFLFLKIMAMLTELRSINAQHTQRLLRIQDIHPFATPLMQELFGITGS
Chain of Cytochrome P450 3A4 (Homo sapiens) (P08684 whole entry, looked up): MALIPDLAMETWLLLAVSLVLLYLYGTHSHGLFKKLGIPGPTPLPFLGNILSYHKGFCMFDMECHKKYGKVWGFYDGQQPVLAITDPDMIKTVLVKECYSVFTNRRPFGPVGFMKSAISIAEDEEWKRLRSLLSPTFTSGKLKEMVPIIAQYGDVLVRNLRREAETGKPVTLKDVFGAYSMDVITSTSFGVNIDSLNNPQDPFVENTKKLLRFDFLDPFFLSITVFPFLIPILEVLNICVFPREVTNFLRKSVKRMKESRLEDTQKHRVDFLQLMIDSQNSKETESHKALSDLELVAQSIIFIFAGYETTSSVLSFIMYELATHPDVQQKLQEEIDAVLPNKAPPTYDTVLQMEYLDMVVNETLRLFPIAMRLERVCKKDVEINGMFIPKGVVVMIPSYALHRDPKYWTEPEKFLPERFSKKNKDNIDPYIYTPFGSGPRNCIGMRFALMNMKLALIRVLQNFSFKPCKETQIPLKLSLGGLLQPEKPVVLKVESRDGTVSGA
Chain of Cytochrome P450 2C9 (Homo sapiens) (P11712 whole entry, looked up): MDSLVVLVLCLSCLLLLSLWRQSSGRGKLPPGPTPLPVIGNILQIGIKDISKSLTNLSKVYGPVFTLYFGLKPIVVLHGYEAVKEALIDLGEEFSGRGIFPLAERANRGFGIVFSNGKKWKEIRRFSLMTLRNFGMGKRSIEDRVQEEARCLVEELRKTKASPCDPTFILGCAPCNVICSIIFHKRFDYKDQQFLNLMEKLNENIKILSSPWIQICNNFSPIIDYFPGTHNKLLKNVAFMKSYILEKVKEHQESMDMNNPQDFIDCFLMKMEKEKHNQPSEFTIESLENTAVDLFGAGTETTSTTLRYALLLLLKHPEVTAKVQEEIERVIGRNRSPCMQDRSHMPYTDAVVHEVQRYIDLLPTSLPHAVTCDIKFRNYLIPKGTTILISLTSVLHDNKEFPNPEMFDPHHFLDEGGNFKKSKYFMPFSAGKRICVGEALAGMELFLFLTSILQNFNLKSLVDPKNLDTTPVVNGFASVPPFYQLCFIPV
Chain of Nuclear receptor subfamily 1 group I member 2 (Rattus norvegicus) (Q9R1A7 whole entry, looked up): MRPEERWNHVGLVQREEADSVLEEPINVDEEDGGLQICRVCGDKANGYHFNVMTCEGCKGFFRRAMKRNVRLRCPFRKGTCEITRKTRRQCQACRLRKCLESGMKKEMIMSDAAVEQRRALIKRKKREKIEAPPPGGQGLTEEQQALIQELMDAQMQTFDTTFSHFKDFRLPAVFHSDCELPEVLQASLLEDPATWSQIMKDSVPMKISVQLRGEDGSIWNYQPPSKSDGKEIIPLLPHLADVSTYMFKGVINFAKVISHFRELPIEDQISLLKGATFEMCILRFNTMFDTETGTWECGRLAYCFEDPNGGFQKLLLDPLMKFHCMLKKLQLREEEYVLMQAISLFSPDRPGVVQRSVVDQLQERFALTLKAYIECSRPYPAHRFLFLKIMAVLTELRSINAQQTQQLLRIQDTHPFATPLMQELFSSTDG
Chain of Cytochrome P450 2C19 (Homo sapiens) (P33261 whole entry, looked up): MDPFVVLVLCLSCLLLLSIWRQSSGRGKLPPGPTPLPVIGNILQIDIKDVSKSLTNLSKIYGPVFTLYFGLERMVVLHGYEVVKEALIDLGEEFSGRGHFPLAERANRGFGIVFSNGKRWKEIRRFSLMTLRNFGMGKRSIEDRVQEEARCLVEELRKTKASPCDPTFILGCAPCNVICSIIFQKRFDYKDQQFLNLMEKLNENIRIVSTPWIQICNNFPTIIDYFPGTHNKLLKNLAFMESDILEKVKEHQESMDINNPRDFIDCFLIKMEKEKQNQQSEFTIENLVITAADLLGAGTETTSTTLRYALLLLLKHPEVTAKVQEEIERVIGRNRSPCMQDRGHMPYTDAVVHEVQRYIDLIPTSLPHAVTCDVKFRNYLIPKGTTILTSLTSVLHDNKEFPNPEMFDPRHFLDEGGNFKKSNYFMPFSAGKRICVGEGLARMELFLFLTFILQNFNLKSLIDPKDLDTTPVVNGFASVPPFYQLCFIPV
Chain of Cytochrome P450 2D6 (Homo sapiens) (P10635 whole entry, looked up): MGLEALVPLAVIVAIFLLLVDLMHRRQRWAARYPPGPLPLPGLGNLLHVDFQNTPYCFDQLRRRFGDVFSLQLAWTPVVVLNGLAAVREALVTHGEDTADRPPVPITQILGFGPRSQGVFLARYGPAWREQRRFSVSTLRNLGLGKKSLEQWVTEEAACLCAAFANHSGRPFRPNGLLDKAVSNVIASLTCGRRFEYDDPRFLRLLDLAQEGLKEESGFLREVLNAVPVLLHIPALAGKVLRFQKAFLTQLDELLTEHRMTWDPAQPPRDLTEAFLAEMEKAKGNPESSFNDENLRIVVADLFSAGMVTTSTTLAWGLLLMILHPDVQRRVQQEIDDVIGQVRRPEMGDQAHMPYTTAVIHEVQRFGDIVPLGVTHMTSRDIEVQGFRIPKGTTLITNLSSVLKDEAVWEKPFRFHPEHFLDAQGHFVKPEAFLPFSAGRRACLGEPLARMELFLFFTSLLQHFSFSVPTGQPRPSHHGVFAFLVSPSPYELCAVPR

With `CC(C)CCCC(=O)O`, the Potency entry in [1], in [2], in test [4], in test [5], in [6] and in [7] was “inactive” each time. Moreover, the Potency result in test [8] was “inactive”. Also, in test [3], the molecule was classed as inactive.

Consider `CC(=O)OCC(=O)[C@@]12OC(C)(C)O[C@@H]1C[C@H]1[C@@H]3C[C@H](F)C4=CC(=O)C=C[C@]4(C)[C@@]3(F)[C@@H](O)C[C@@]12C`, for which the Potency result in test [9], in test [1], in [10] and in test [7] was “inactive” each time. The molecule was called inactive in test [3].

Turning to `CCC(C)(C)C1CCC(O)CC1` (configuration not stated), the Potency entry in [1], in [2], in test [11], in [4], in test [5] and in test [12] was “inactive” each time. In test [8], the Potency entry was “inactive”. Further, the molecule was called inactive in test [3].

`CC(=O)[C@H]1CC[C@H]2[C@@H]3C=CC4=CC(=O)CC[C@@]4(C)[C@@H]3CC[C@]12C`: the Potency result in [9], in test [1], in [10], in [13], in [14] and in [4] was “inactive” throughout. Besides, in test [7], the Potency entry is “inactive”. Further, the molecule was classed as inactive in test [3]. Besides, the Potency was 2.75 µM (active) in [5] and 38.9 µM (active) in [12].

For the molecule `CC(=O)N(c1onc(C)c1C)S(=O)(=O)c1ccc(N)cc1`, the Potency result in [1], in test [2], in test [10], in test [11], in test [5] and in test [12] was “inactive” in each case. Also, the Potency entry in test [6] and in test [7] was “inactive” throughout. In addition, the molecule was classed as inactive in test [3].

As for `O=C(O)c1c(O)c(-c2ccccc2)nc2ccccc12`, the Potency result in test [1], in test [2], in test [10], in test [11], in [4] and in test [7] was “inactive” throughout. For the same molecule, in test [8], the Potency result is “inactive”. In addition, the call in test [3] was inactive.

`CCOC(=O)N1CCC(n2c(=O)[nH]c3cc(Cl)ccc32)CC1`: the Potency entry in test [1], in test [11], in test [4], in [7] and in [8] was “inactive” in each case. In addition, the outcome in test [3] was inactive. The Potency in [5] and in test [12] was 9.77 µM (active) throughout.

Turning to `CO/N=C1\CN(c2nc3c(cc2F)c(=O)c(C(=O)O)cn3C2CC2)CC1CN` (configuration not stated), the Potency entry in test [1], in [11], in test [13], in test [14], in test [4] and in test [5] was “inactive” throughout. The Potency result in [12] and in [8] was “inactive” each time. In addition, the molecule was classed as inactive in [3]. Besides, the max activation in test [15] was -0.199% (inactive).

In the case of `CC(=O)CC(c1ccc([N+](=O)[O-])cc1)c1c(O)c2ccccc2oc1=O` (configuration not stated), the Potency entry in test [9], in [1], in [11], in [13], in [14] and in test [7] was “inactive” each time. The Potency entry in [8] is “inactive”. Besides, the molecule was classed as inactive in test [3]. In test [15], the max activation was -1.52% (inactive). Moreover, the Potency in test [4] is 38.9 µM (active); in [5], 8.71 µM (active); in test [12], 2.45 µM (active).

Regarding `Cc1occc1C(=O)Nc1ccc(C(=O)N2CCC(F)(F)/C(=C\C(=O)N3CCC(N4CCCCC4)CC3)c3ccccc32)cc1`, the Potency is 17 µM (active) in test [9], 19.1 µM (active) in test [11], 2.79 µM (active) in test [4] and 6.09 µM (active) in test [7]. The Potency entry in [1] and in test [2] was “inactive” throughout.

`CCCCOC(=O)CCS`: the Potency result in test [9], in [1], in test [2], in test [10], in [11] and in test [7] was “inactive” each time.

Regarding `CCC(Cc1ccccc1)(C(=O)c1ccc(N2CCOCC2)cc1)N(C)C` (configuration not stated), the Potency entry in test [1] is “inactive”. Further, in test [3], the molecule was called inactive. Moreover, the Potency in test [11] is 30.6 µM (active); in [4], 7.96 µM (active); in [5] it was 39.9 µM (active); in test [12] it was 35.6 µM (active); in test [7] it was 13.8 µM (active).

As for `O=C(CCC1CCN(Cc2ccccc2)CC1)c1ccc2c(c1)NCCCC2`, the Potency result in [1], in test [10], in test [5], in test [12], in test [6] and in test [8] was “inactive” in each case. Moreover, the Potency in test [7] is 4.77 µM (active).

For the molecule `Cc1c(C(=O)NN2CCCCC2)nn(-c2ccc(Cl)cc2Cl)c1-c1ccc(Cl)cc1`, the Potency result in test [1], in test [13], in test [14], in [4], in test [5] and in test [6] was “inactive” in each case. Further, the Potency entry in test [8] was “inactive”. For the same molecule, the Potency in test [2] is 26.6 µM (active); in test [7], 2.13 µM (active). Also, in test [3], the molecule was called inactive. Further, the max activation in test [15] was -8.23% (inactive).

For `CC(CCO)CCc1ccccc1` (configuration not stated), the Potency entry in [1], in test [2], in test [10], in test [4] and in [7] was “inactive” each time. Besides, the result in test [3] was inactive. Besides, the Potency in test [12] is 35.6 µM (active); in test [6], 22.4 µM (active).

As to `OCCSc1ccccc1`, the Potency entry in test [1], in [2], in test [11], in [4], in [5] and in [7] was “inactive” throughout. Also, in test [6], the Potency is 39.9 µM (active).

Turning to `COc1cc2c(N3CCN(C(=O)Nc4ccc(OC(C)C)cc4)CC3)ncnc2cc1OCCCN1CCCCC1`, the Potency result in [1], in [5], in test [6] and in [8] was “inactive” in each case. Further, the results for the Potency in [2] and in test [4] were 23.7 µM (active) and 15.5 µM (active), respectively. In test [3], the molecule was classed as inactive.

Take `NC(=O)N(O)[C@@H]1C=C[C@H](Oc2cccc(Oc3ccc(F)cc3)c2)C1`: the Potency entry in test [1] and in test [10] was “inactive” throughout. Besides, the Potency in test [2] was 68.6 µM (active); in test [4] it was 5.03 µM (active); in test [5], 8.94 µM (active); in test [12], 31.7 µM (active); in test [6], 7.96 µM (active); in [8], 0.894 µM (active). For the same molecule, the molecule was classed as inactive in test [3].

Take `O=C(CCCN1CCN(c2ccc(F)cc2)CC1)NC1c2ccccc2CSc2ccccc21` (configuration not stated): the Potency entry in test [1], in [2] and in test [6] was “inactive” each time. The molecule was classed as inactive in test [3]. For the same molecule, the Potency in test [4] was 9.77 µM (active); in test [5], 4.36 µM (active); in [7] it was 1.9 µM (active).

Regarding `NC(=O)N(O)[C@@H]1COc2cc(OCc3ccccc3)ccc21`, the Potency entry in test [1], in [10] and in test [7] was “inactive” throughout. The Potency in test [2] was 24.3 µM (active); in test [11], 12.2 µM (active); in test [5], 5.03 µM (active); in test [6] it was 5.03 µM (active); in test [8], 2.52 µM (active). In [3], the call was inactive.

Values taken from PubChem BioAssay (Tox21).
